# Potency and affinity values are given separately. Activity calls are given as the source filed them. Where a call stands in place of a potency, no number is given. The rule behind the calls is not given here.
# Assay: toxicity toward immortalized ovarian surface epithelium – cell-based, plate reader, dry powder samples, cytotoxicity control for PAX8 inhibitor project, dose response (AID 743045);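 note: more negative values mean more cell killing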
# Settings: IOSE-T80 ovarian epithelial cells; series mostly up to 35 µM
row,SMILES,outcome
1,CO[C@H]1CN(C)C(=O)c2cc(NC(=O)c3nc4ccccc4s3)ccc2OC[C@H](C)N(Cc2cccnc2)C[C@H]1C,inactive
2,C[C@H](CO)N1C[C@H](C)[C@H](CN(C)S(=O)(=O)c2cccs2)OCCCC[C@H](C)Oc2ccc(NC(=O)NC3CCCCC3)cc2C1=O,inactive
3,C[C@H](CO)N1C[C@H](C)[C@H](CN(C)C(=O)NC2CCCCC2)Oc2cc(C#Cc3cccc(F)c3)ccc2S1(=O)=O,inactive

# Assay: A2780 cell killing – plate reader, dry powder samples, cytotoxicity control, dose response (AID 743046)
# Settings: A2780 ovarian cancer cytotoxicity; series mostly up to 35 µM
row,SMILES,outcome
1,Cc1ccc(S(=O)(=O)N(C)C[C@@H]2Oc3cc(C#Cc4ccncc4)ccc3S(=O)(=O)N([C@@H](C)CO)C[C@H]2C)cc1,inactive
2,C[C@H]1CN([C@@H](C)CO)C(=O)c2cccc(NC(=O)Nc3ccc(F)cc3)c2O[C@H]1CN(C)C(=O)Nc1ccc(C(F)(F)F)cc1,inactive
3,COc1ccc(-c2ccc3c(c2)[C@@H]2[C@@H](CCN2C(=O)C2CCCC2)[C@H](CO)N3C)cc1,inactive
4,C[C@@H]1CCCCO[C@H](CN(C)Cc2ccc(Cl)c(Cl)c2)[C@H](C)CN([C@@H](C)CO)C(=O)c2cc(NC(=O)Nc3ccc(F)cc3)ccc2O1,inactive
5,COc1ccccc1-c1ccc2c(c1)O[C@H](CN(C)Cc1ccc3c(c1)OCO3)[C@H](C)CN([C@@H](C)CO)S2(=O)=O,inactive
6,Cc1ccc(S(=O)(=O)N(C)C[C@@H]2Oc3c(NC(=O)c4ccc(-c5nccs5)cc4)cccc3C(=O)N([C@@H](C)CO)C[C@@H]2C)cc1,inactive
7,CCCN1[C@H](C(=O)N2CCOCC2)[C@@H](CO)[C@@H]2Cn3c(ccc(/C=C/c4ccccc4)c3=O)[C@@H]21,inactive
